# This is part of a sample that, as a whole, favours compounds with a hit. Of some 79,000 tested, about 15% had one in any assay. Values without a mark were called inactive. Activity calls are given as the source filed them. Rule as the data show it: active = growth inhibition above about 70%; inactive = the rest. Where a SMILES comes first, the peptide text is derived from it. The star is where a group is joined. Cbz = O=C(OCc1ccccc1)*
# Experiment: NCI Yeast Anticancer Drug Screen. Data for the bub3 strain (AID 167)
# Conditions: S. cerevisiae bub3 mutant strain, at 50.0 µM, hits give high values
# Method in brief: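 Whole-cell yeast assay. The mutant strain was incubated with compounds, and growth inhibition was determined by comparison with vehicle-treated cells.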
row,SMILES,growth inhibition
1,Cc1cc(C)nc(N)n1,-1.9%
2,CC(NC(=O)NC(C)(C)C)NC(=O)C(N)CC(=O)O (stereo not given),12.7%
3,COC1Cc2c(C)c(OC(C)=O)c3cccnc3c2O1 (stereo not given),4.25%
4,CCOC(=O)/C(C#N)=N\Nc1ccccc1,-1.85%
5,CCCC(C)c1ccc(OCc2ccc(C)cc2)cc1 (stereo not given),-1.05%
6,O=C1CSC(/C(=C\c2ccc(Cl)cc2)c2nc3ccccc3[nH]2)=N1,12.2%
7,Cc1ccc(NC(=O)COc2ccc(Cl)cc2)c(C)c1,16.2%
8,CCCCCCCCCCCCSc1nc2c([nH]1)c(=O)n(C)c(=S)n2C,-1.05%
9,CC(=O)CCC(=O)c1ccoc1,-9.55%
10,O=S(O)CCCCSSCC(O)CO (stereo not given),24.1%
11,Cc1c(Cl)cc(C(C)(C)C)c(O)c1Cc1c(C)c(Cl)cc(C(C)(C)C)c1O,0%
12,COc1ccc(-c2cc(N3CCN(c4ccccc4)CC3)c(C#N)c(=O)o2)cc1,-2.1%
13,CC(=O)CCCC(CC(C)O)[Si](C)(C)C (stereo not given),-8.45%
14,COC(=O)C1(CC(=O)c2cccs2)NC(=S)NC(=O)C1C#N (stereo not given),-11.3%
15,CCCCCCCCCCOc1ccc(OCCCCCCCCC)cc1,-2.3%
16,c1ccc(-c2cc[c]([Sn]([c]3ccccc3)([c]3ccccc3)[c]3ccccc3)cc2)cc1,99% (active)
17,N#Cc1c[nH]c2cccc([N+](=O)[O-])c12 (tested in a mixture with another compound),13.4%
18,O=c1[nH]cnc2c1cnn2Cc1ccccc1,26.1%
19,NC(=O)/C(=N/O)c1ccccc1,-1.2%
20,CCOC(=O)C(NC(=O)c1ccccc1)(N1CCOCC1)C(F)(F)F (stereo not given),-3.45%

row,SMILES,growth inhibition
1,CC1(C)CC(=O)C(C(CCC2CCCCC2=O)C2C(=O)CC(C)(C)CC2=O)C(=O)C1 (stereo not given),9.35%
2,c1ccc2c(c1)oc1cc3c(cc12)n1nnnc1c1cccn31,4.6%
3,CCCCCCCCCCCC(=O)NC(=S)Nc1ccc(C)c(C)c1,57.5%
4,O=C(NNC1=NCCCCN1)Nc1ccc(Cl)cc1,16.6%
5,Cc1ccc(S(=O)(=O)OCC(F)(F)C(F)(F)C(F)(F)CO)cc1,3.85%
6,CCOC(=O)CCC1(C(=O)OC)C(=O)CCCCCCCC1C(=O)OC (stereo not given),19.4%
7,Cc1ccc(Nc2ccc(Nc3ccc(C)cc3)c3c2C(=O)c2ccccc2C3=O)cc1,-8.2%
8,CCSCCOC(=S)Nc1ccccc1,4.25%
9,CCC(=N\NC(=S)NC)/C(C)=N\NC(=S)NC,9.1%
10,O=C(O)c1c(Br)c(Br)c(Br)c(Br)c1C(=O)Nc1ccc(Cl)c(Cl)c1,0%
11,CC1=NNC(=O)C1,-3.2%
12,CCOC(=O)CCC(NC(=O)OCc1ccccc1)C(=O)NC(CCC(=O)OCC)C(=O)OCC (stereo not given) (Cbz-Glu(OEt)-Glu(OEt)-OEt; configuration not given here),4.65%
13,CCc1cc(Cc2cc(CC)c(NC(=O)C(=O)CC(=O)c3sc(-c4cccnc4)nc3C)c(CC)c2)cc(CC)c1NC(=O)C(=O)CC(=O)c1sc(-c2cccnc2)nc1C,-35.9%
14,CCc1cc(CSc2ccc(Cl)cc2)ccc1N,98% (active)
15,COc1cc(C(=O)N2C[C@H](O)C[C@H]2C(=O)O)cc(OC)c1OC,-16.4%
16,COc1ccccc1NC(=S)N/N=C/c1ccccn1,17.7%
17,CC(Oc1cc(Cl)c(Cl)cc1Cl)C(=O)NC(Cc1ccccc1)C(=O)O (stereo not given),-0.45%
18,CC(C)=CC1C[C@H](C2CC=C3C2(C)CCC2[C@@]3(C)C(=O)CC3[C@]2(C)C=CC(=O)[C@]3(C)CO)CO1 (stereo not given in full),81.7% (active)
19,O=C1CSCCO1,1.05%
20,CNC(=O)OCc1nc(SC(C)C)n(C)c1COC(=O)NC,-18.7%

# Experiment: NCI Yeast Anticancer Drug Screen. Data for the mlh1 rad18 strain (AID 175)
# Conditions: S. cerevisiae mlh1 rad18 strain growth inhibition; at 50.0 µM; hits give high values
# Method in brief: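 Genetically defined yeast (DNA repair-deficient) exposed to compounds; growth inhibition determined relative to vehicle.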
row,SMILES,growth inhibition
1,Cc1cc(C)nc(N)n1,10.1%
2,CC(NC(=O)NC(C)(C)C)NC(=O)C(N)CC(=O)O (stereo not given),-20.4%
3,COC1Cc2c(C)c(OC(C)=O)c3cccnc3c2O1 (stereo not given),5.65%
4,CCOC(=O)/C(C#N)=N\Nc1ccccc1,-12.9%
5,CCCC(C)c1ccc(OCc2ccc(C)cc2)cc1 (stereo not given),-4.9%
6,O=C1CSC(/C(=C\c2ccc(Cl)cc2)c2nc3ccccc3[nH]2)=N1,4.3%
7,Cc1ccc(NC(=O)COc2ccc(Cl)cc2)c(C)c1,0.75%
8,CCCCCCCCCCCCSc1nc2c([nH]1)c(=O)n(C)c(=S)n2C,-15.2%
9,CC(=O)CCC(=O)c1ccoc1,9.25%
10,O=S(O)CCCCSSCC(O)CO (stereo not given),13.7%
11,Cc1c(Cl)cc(C(C)(C)C)c(O)c1Cc1c(C)c(Cl)cc(C(C)(C)C)c1O,1.95%
12,COc1ccc(-c2cc(N3CCN(c4ccccc4)CC3)c(C#N)c(=O)o2)cc1,12.1%
13,CC(=O)CCCC(CC(C)O)[Si](C)(C)C (stereo not given),-23.6%
14,COC(=O)C1(CC(=O)c2cccs2)NC(=S)NC(=O)C1C#N (stereo not given),2.55%
15,CCCCCCCCCCOc1ccc(OCCCCCCCCC)cc1,-11.9%
16,c1ccc(-c2cc[c]([Sn]([c]3ccccc3)([c]3ccccc3)[c]3ccccc3)cc2)cc1,98.2% (active)
17,N#Cc1c[nH]c2cccc([N+](=O)[O-])c12 (tested in a mixture with another compound),-2.8%
18,O=c1[nH]cnc2c1cnn2Cc1ccccc1,1.95%
19,NC(=O)/C(=N/O)c1ccccc1,-7.6%
20,CCOC(=O)C(NC(=O)c1ccccc1)(N1CCOCC1)C(F)(F)F (stereo not given),-44.9%

row,SMILES,growth inhibition
1,CC1(C)CC(=O)C(C(CCC2CCCCC2=O)C2C(=O)CC(C)(C)CC2=O)C(=O)C1 (stereo not given),19.6%
2,c1ccc2c(c1)oc1cc3c(cc12)n1nnnc1c1cccn31,-7.8%
3,CCCCCCCCCCCC(=O)NC(=S)Nc1ccc(C)c(C)c1,36.9%
4,O=C(NNC1=NCCCCN1)Nc1ccc(Cl)cc1,5.95%
5,Cc1ccc(S(=O)(=O)OCC(F)(F)C(F)(F)C(F)(F)CO)cc1,-15.5%
6,CCOC(=O)CCC1(C(=O)OC)C(=O)CCCCCCCC1C(=O)OC (stereo not given),7.3%
7,Cc1ccc(Nc2ccc(Nc3ccc(C)cc3)c3c2C(=O)c2ccccc2C3=O)cc1,-4.45%
8,CCSCCOC(=S)Nc1ccccc1,7.1%
9,CCC(=N\NC(=S)NC)/C(C)=N\NC(=S)NC,-14.2%
10,O=C(O)c1c(Br)c(Br)c(Br)c(Br)c1C(=O)Nc1ccc(Cl)c(Cl)c1,-21%
11,CC1=NNC(=O)C1,2.9%
12,CCOC(=O)CCC(NC(=O)OCc1ccccc1)C(=O)NC(CCC(=O)OCC)C(=O)OCC (stereo not given) (Cbz-Glu(OEt)-Glu(OEt)-OEt; configuration not given here),-25.8%
13,CCc1cc(Cc2cc(CC)c(NC(=O)C(=O)CC(=O)c3sc(-c4cccnc4)nc3C)c(CC)c2)cc(CC)c1NC(=O)C(=O)CC(=O)c1sc(-c2cccnc2)nc1C,-19.8%
14,CCc1cc(CSc2ccc(Cl)cc2)ccc1N,98.2% (active)
15,COc1cc(C(=O)N2C[C@H](O)C[C@H]2C(=O)O)cc(OC)c1OC,-9.85%
16,COc1ccccc1NC(=S)N/N=C/c1ccccn1,14%
17,CC(Oc1cc(Cl)c(Cl)cc1Cl)C(=O)NC(Cc1ccccc1)C(=O)O (stereo not given),5.8%
18,CC(C)=CC1C[C@H](C2CC=C3C2(C)CCC2[C@@]3(C)C(=O)CC3[C@]2(C)C=CC(=O)[C@]3(C)CO)CO1 (stereo not given in full),86.2% (active)
19,O=C1CSCCO1,-7%
20,CNC(=O)OCc1nc(SC(C)C)n(C)c1COC(=O)NC,-28.1%

# — PubChem BioAssay (NCI)
